From PubChem
Sm TGR block: S. mansoni TGR enzyme inhibition. Q962Y6. purified TGR, DTNB reduction, TNB absorbance 405 nm. Potency, µM (highest dose often 114 µM), usual class: inhibitors. 360,000 compounds, 3% hits. AID 485364; further: nearly all actives have a fitted effect of over 60% in size
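TGR 20 nM + NADPH 100 uM (dispensed conc.), cpd preinc 15 min RT; start with NADPH (500 uM addition) then DTNB (15 mM addition). Kinetic TNB absorbance, 405 nm filter. Four-parameter Hill fit across titration.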
HCMV antiviral: human cytomegalovirus inhibition | AID 1259415 | activity change, negative = inhibition, % at 57.5 µM | HFF cells, HCMV-luciferase reporter, 72 h; active compounds read low | 410,000 compounds, 4.5% hits; in the data active means activity change below about -60%; inconclusive means no clear call, values can overlap the other calls; inactive means above about -39%
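Two-dose cell screen: HFF monolayers treated with compounds and infected with luciferase-expressing HCMV at 1 PFU/cell, 72 h at 37C, then lysed for luciferase measurement.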
SARS PLpro yeast: inhibitors of SARS-CoV papain-like protease in yeast | Potency, µM (series often up to 32.9 µM), actives largely listed as activators | 330,000 compounds, 0.19% hits | AID 485353 | S. cerevisiae expressing SARS-CoV PLpro, growth rescue; calls by dose curve; further: nearly all actives have a fitted effect of over 55% in size
Pf growth 48h: inhibits P. falciparum growth in the first generation, 48 h; P. falciparum luciferase growth in erythrocytes, 48 h; 310,000 compounds, 5.9% hits; Potency, µM (highest dose often 28.7 µM), usual class: inhibitors
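A one-generation exposure of luciferase-tagged malaria parasites in RPMI 1640/Albumax erythrocyte culture, 37 C and 5% CO2. Inhibition is inferred from decreased luminescence after adding detection reagent.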
Pf growth 96h: P. falciparum growth inhibition at 96 hours. P. falciparum luciferase reporter growth, 96 h. Potency, µM (top dose mostly 28.7 µM), most hits filed as inhibitors. 320,000 compounds, 6.9% hits
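Readout is luminescence from an integrated firefly luciferase in P. falciparum. Red cells, 2% hematocrit and 0.05% parasitemia final, were cultured with compound through two parasite generations (96 hours) at 37 C, 5% CO2.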
HCV inhibitor: inhibitors of hepatitis C virus infection | Huh7.5.1 HCVcc-Cre infection, luciferase reporter, 44 h | AID 651820 | Potency, µM (titrated, usually from 41.8 µM), usual class: inhibitors | 340,000 compounds, 3.4% hits
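Whole-lifecycle infectious HCVcc-Cre system; cells 1,000/well, compound then virus (~0.5 moi) added 4 h after plating, 44 h culture. Luciferase read 15 sec following 15 min substrate incubation, room temp.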
Of the large screens only hits and unclear results are named; the others gave an inactive call; ! = a repeat was not active. Compounds with a hit are over-represented: about 15% of the library has one in this group of screens. Unless noted, the call rests on the fitted dose curve; in most records, active means well fitted curve in the direction sought with a large enough effect; inconclusive means small, poorly fitted or top-dose-only effect, or another doubt; inactive means no such curve, though single readings can be large; an effect the other way counts as inactive or inconclusive.

Cc1ccc(-c2nnc(SCC(=O)N/N=C/c3ccc(C)s3)n2-c2ccc(C)cc2)cc1	HCMV antiviral -63, Pf growth 96h inconclusive, HCV inhibitor inconclusive
O=C1Nc2ccccc2C(=O)N(Cc2ccccc2)C1C(=O)NC1CC1 (stereo unspecified)	none (no result: Sm TGR block, SARS PLpro yeast, Pf growth 48h, Pf growth 96h, HCV inhibitor)
CCCN1CCN(c2nnc(-n3cccc3C(=O)Nc3ccccc3C(F)(F)F)s2)CC1	none (no result: SARS PLpro yeast, Pf growth 48h, Pf growth 96h, HCV inhibitor)
C=CCN1CC[C@]23c4c5ccc(O)c4OC2C(O)CC[C@@]3(O)[C@H]1C5 (stereo partly specified)	none (no result: Sm TGR block, Pf growth 48h, Pf growth 96h)
O=C(CSc1nncn2c1cc1sccc12)Nc1ccccc1C(F)(F)F	HCMV antiviral -73 (no result: SARS PLpro yeast, Pf growth 48h, Pf growth 96h, HCV inhibitor)
COc1ccc(Cl)cc1C(=O)Nc1ccc2nc(Nc3cccc(Cl)c3)cc(C)c2c1	HCMV antiviral inconclusive (no result: SARS PLpro yeast, Pf growth 48h, Pf growth 96h, HCV inhibitor)
C=C1C(=O)OC2C1CCC(C)C1(O)C=CC(=O)C21C (stereo unspecified)	HCMV antiviral -108.0, HCV inhibitor 8.91µM (no result: Sm TGR block, SARS PLpro yeast, Pf growth 48h, Pf growth 96h)
CCn1cc(CN2CCCC(C(=O)Nc3cccc(-c4cc5ccccc5[nH]4)c3)C2)c(C)n1 (stereo unspecified)	Pf growth 48h inconclusive, HCV inhibitor inconclusive
CCCCC(=O)NC(=O)NC(c1ccccc1)c1ccccc1	Pf growth 48h inconclusive, Pf growth 96h inconclusive
Cn1ccnc1C(O)c1cc(C(C)(C)C)c(O)c(C(C)(C)C)c1 (stereo unspecified)	Sm TGR block 18µM, HCMV antiviral inconclusive, Pf growth 48h inconclusive
Cc1ccc2cc(C#N)c(NCCNC(=S)NCCCN(C)C)nc2c1C	Pf growth 48h inconclusive, Pf growth 96h inconclusive, HCV inhibitor inconclusive
O=C(c1cc(COc2ccc3ncccc3c2)on1)N1CCCC(O)C1 (stereo unspecified)	HCMV antiviral -63, Pf growth 96h inconclusive, HCV inhibitor inconclusive
COc1ccc(CCN2CCCC(CN(C)C(=O)c3ccoc3)C2)cc1 (stereo unspecified)	none
COc1ccc(N2CCSC2C(=O)NN)cc1 (stereo unspecified)	Pf growth 96h 9.28µM
CC[C@]12C(=O)N(C)C[C@H]([C@@H]3C(=O)N(C)C(=O)[C@@H]31)N2C(=O)c1ccc(C(C)(C)C)cc1	none (no result: Sm TGR block, SARS PLpro yeast, Pf growth 48h, Pf growth 96h)
Cn1c(Cc2cccc3ccccc23)nnc1SCC(=O)N1CCN(c2ccccc2)CC1	HCMV antiviral inconclusive, Pf growth 48h inconclusive, Pf growth 96h inconclusive, HCV inhibitor inconclusive
NC(=S)NNc1cccc2cccnc12	Pf growth 48h 7.4µM, Pf growth 96h inconclusive, HCV inhibitor inconclusive
O=[N+]([O-])c1cc(C(F)(F)F)ccc1Sc1nccn1Cc1ccccc1	none
CCCCNC(C(=O)Nc1ccc(Cl)c([N+](=O)[O-])c1)c1ccccc1 (stereo unspecified)	Pf growth 48h inconclusive, Pf growth 96h 12µM
O=c1c2ccccc2sc2nc(CCl)nn12	HCV inhibitor inconclusive (no result: Sm TGR block, SARS PLpro yeast, Pf growth 48h, Pf growth 96h)
COc1ccc(/C=N/NC(=O)CCSc2nc3ccccc3s2)cc1	HCV inhibitor 3.55µM
Brc1ccc(-c2nn3c(-c4ccco4)nnc3s2)o1	Sm TGR block 8.91µM, Pf growth 96h inconclusive
C=C1C(=O)O[C@H]2C[C@@H](C)[C@@H]3C=CC(=O)[C@@]3(C)C[C@H]12	Sm TGR block 35.5µM, HCMV antiviral -99.1, Pf growth 48h 5.22µM, Pf growth 96h 8.28µM
COc1ccc(NC(C)C(=O)N/N=C/c2ccc([N+](=O)[O-])s2)cc1 (stereo unspecified)	HCMV antiviral inconclusive, Pf growth 48h inconclusive, HCV inhibitor inconclusive
C#CCCc1cscc1/C=[N+](\[O-])c1ccc(C(=O)OCC)cc1	Pf growth 48h 8.3µM, Pf growth 96h inconclusive, HCV inhibitor inconclusive
C[C@@H]1CCCCO[C@@H](CN(C)S(C)(=O)=O)[C@@H](C)CN([C@H](C)CO)C(=O)c2cc(N(C)C)ccc2O1	none (no result: Sm TGR block, SARS PLpro yeast, Pf growth 48h, Pf growth 96h, HCV inhibitor)
N#CCCNc1c(Cl)cc(Cl)cc1C(=O)O	none
CSc1cccc(-c2nnc(NC(=O)c3cccc(N4C(=O)CCC4=O)c3)o2)c1	none
Cc1ccc(S(=O)(=O)N2CCOC23CCN(C(=O)C(=O)NCCC(C)C)CC3)cc1	none
CC(C)C(=O)NC(Nc1cccc2cccnc12)C(Cl)(Cl)Cl (stereo unspecified)	HCV inhibitor inconclusive
CC[C@H](C)[C@@H](CN[C@H](C)CNC)NCCC(c1ccccc1)c1ccccc1	HCMV antiviral -97, Pf growth 48h inconclusive, Pf growth 96h inconclusive, HCV inhibitor inconclusive
CCCCC(=O)NC(c1ccc(Cl)cc1)c1ccc2cccnc2c1O (stereo unspecified)	HCMV antiviral -98, HCV inhibitor inconclusive (no result: Sm TGR block, SARS PLpro yeast, Pf growth 48h, Pf growth 96h)
Cc1cccc2nc(CSCc3ccco3)cn12	Sm TGR block 28µM
Cc1c(C(=O)Nc2nc(-c3ccccn3)cs2)oc2ccccc12	Pf growth 48h 6.6µM, Pf growth 96h inconclusive, HCV inhibitor 2.8µM (no result: HCMV antiviral)
COc1cc(F)ccc1CN1CCC(C(=O)Nc2ccc(Oc3ccccc3)nc2)CC1	Pf growth 48h inconclusive, HCV inhibitor 10µM
Cc1ccc(S(=O)(=O)N(C)C)cc1NC(=O)COC(=O)C1=COCCO1	none
CCN1C(=O)/C(=C\N(C(C)=O)c2ccccc2)OC1=S	Pf growth 96h 12µM, HCV inhibitor inconclusive
CC[C@@]1(C(=O)OC)N[C@H](CN(C)C(=O)NC(C)C)[C@@H]2C(=O)N(Cc3ccccc3)C(=O)[C@@H]21	none (no result: Sm TGR block, Pf growth 48h, Pf growth 96h)
CCOC(=O)N1CCC(=C2c3ccc(Cl)cc3CCc3cccnc32)CC1	Pf growth 48h 12µM, Pf growth 96h 10µM!, HCV inhibitor inconclusive
COc1ccc(C(=O)N/C(=C\c2cn(S(=O)(=O)N(C)C)c3ccccc23)C(=O)N2CCOCC2)cc1	Pf growth 48h inconclusive
O=C(Cc1ccc(F)cc1)N1CCC(N2CCC(C(=O)N3CCOCC3)CC2)CC1	HCMV antiviral inconclusive
O=C1COc2ccc(C(=O)COC(=O)c3nc(Cl)ccc3Cl)cc2N1	Sm TGR block 14µM
CCCCN(CC)c1nc(-c2ccncc2)nc2ccccc12	HCMV antiviral -95, Pf growth 48h 2.9µM, HCV inhibitor 5.6µM (no result: Pf growth 96h)
